Compound activity (PubChem BioAssay)
Rows were chosen to be rich in hits. Some 3.2% of all compounds tested hit in one or more screens of this group.
sPLA2-III inh: Inhibits HGIII-sPLA2 liposome hydrolysis, primary screen. Q9NZ20. inhibition, % at 12.2 µM. QFRET BODIPY PC-A2 liposome hydrolysis, fluorescence. 0.56% of 370,000 active;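 active = inhibition above mean plus 3 SD of compounds lying within the high and low control bounds, cut at about 19% in these data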;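 note: 0% = median of test compound wells and 100% = no enzyme DMSO wells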
Target sequence (Q9NZ20 whole entry, looked up): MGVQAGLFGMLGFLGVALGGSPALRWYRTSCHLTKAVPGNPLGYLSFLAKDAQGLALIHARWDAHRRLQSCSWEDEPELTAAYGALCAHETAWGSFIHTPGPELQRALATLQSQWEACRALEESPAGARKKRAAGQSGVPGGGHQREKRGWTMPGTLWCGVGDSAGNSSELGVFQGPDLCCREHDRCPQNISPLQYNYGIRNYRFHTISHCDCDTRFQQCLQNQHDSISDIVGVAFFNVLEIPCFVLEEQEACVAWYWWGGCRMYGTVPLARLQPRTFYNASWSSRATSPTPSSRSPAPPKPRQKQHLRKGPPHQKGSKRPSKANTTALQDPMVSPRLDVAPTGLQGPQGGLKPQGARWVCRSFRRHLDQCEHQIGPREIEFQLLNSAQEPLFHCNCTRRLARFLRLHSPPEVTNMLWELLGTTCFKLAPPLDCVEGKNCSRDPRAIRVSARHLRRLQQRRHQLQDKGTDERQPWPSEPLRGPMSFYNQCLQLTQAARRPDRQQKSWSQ
rCAG binder: binds r(CAG) RNA repeats; r(CAG) RNA repeat, TO-PRO-1 dye displacement fluorescence; inhibition, % at 3 µM; 1.3% of 370,000 active;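 active = inhibition above the plate cutoff, the mean of all test compounds on that plate plus 3 SD, cut at about 35% in these data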;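 note: 0% = DMSO alone and 100% = 100 µM mitoxantrone as full dye displacement; higher means more dye released from RNA so lower well fluorescence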
PG9 Ab binder: binds the HIV-1 gp120 antibody PG9; 0.43% of 360,000 active; AID 624416; inhibition, % at 6.7 µM; TR-FRET gp120-PG9 antibody binding; in the data active = inhibition above about 8.5%
MsrA inhibitor: bovine MsrA inhibition; purified bovine MsrA, absorbance read-out; inhibition, % at 15.5 µM; 0.75% of 360,000 active; in the data active = inhibition above about 4.5%;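 note: 0% = vehicle wells with enzyme and 100% = reference inhibitor wells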
MsrA act: activates bovine MsrA enzyme; purified bovine MsrA, absorbance read-out; activation, % at 10.6 µM; 0.3% of 360,000 active; in the data active = activation above about 7.5%;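 note: 0% = vehicle and 100% = reference activator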
hGIII sPLA2 conf: human GIII-sPLA2 inhibition, confirmation; recombinant hGIII-sPLA2, BODIPY PC-A2 QFRET fluorescence; inhibition, % at 12.2 µM; shares compounds with sPLA2-III inh; 34% of 2,000 active;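 active = mean inhibition across triplicates above the hit cutoff set in the earlier primary screen, cut at about 19% in these data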;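 note: 0% = enzyme with DMSO and 100% = DMSO wells lacking enzyme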
535nm interf: counter-screen for HGIII-sPLA2 inhibitors: 535nm fluorescence interference. shares compounds with sPLA2-III inh. BODIPY FL product fluorescence interference, QFRET. inhibition, % at 12.2 µM. 8.5% of 2,000 active. AID 743282;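 active = average inhibition above the solvent-only control mean plus 3 SD, cut at about 6% in these data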;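 note: 0% = DMSO with substrate plus product and 100% = DMSO with substrate alone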
Starred values were filed as active, the others as inactive; nt = no result shown.

SMILES	sPLA2-III inh	rCAG binder	PG9 Ab binder	MsrA inhibitor	MsrA act	hGIII sPLA2 conf	535nm interf
CCOc1cc(C2CC(=O)N3CN(C4CCCCC4)CSC3=C2C#N)ccc1O (stereo not given)	-7	20	1	0	-4	nt	nt
Cc1ccccc1C(=O)N1CCC(Oc2cccnc2)CC1	-1	0	nt	nt	nt	nt	nt
C=CCNc1cc(=O)n(Cc2ccccc2)c(=O)[nH]1	19*	-1	0	0	-6	-2	-3
CCCSc1nc2c([nH]1)c(=O)n(C)c(=S)n2C	20*	2	-1	1	-2	7	1
NC(Cc1ccc(C(F)(F)F)cc1)c1csc(Nc2cc(Oc3ccccc3)ncn2)n1 (stereo not given)	25*	15	0	0	-4	13	-10
CCOC(=O)CC[C@@H]1CC[C@]2(CCCN(S(=O)(=O)c3ccccc3)C2)O1	1	0	nt	nt	nt	nt	nt
O=C(c1cc2cc(F)ccc2[nH]1)N1CCc2ccccc21	9	5	7	1	-2	nt	nt
COc1ccccc1N1CCN(CCN2C(=O)CC3(CCCC3)CC2=O)CC1	20*	1	0	1	-1	1	-18
O=c1[nH]n(Cc2ccccc2)c2ccccc12	20*	-1	1	1	-5	7	-3
COC(=O)c1ccc(S(=O)(=O)N2CCC(NC(=O)CCc3ccccc3)CC2)cc1	2	2	nt	nt	nt	nt	nt
CCOC1(C)OCC(=O)[C@]2(CCC3C4CCC5=CC(=O)C=CC5(C)C4C(=O)CC32C)O1 (stereo not given in full)	19*	-8	1	1	-3	0	-15
CC(C)C(=O)Nc1cccc(COc2ccc(CN(CCc3ccccc3)C(=O)OC(C)(C)C)cc2)c1	2	7	-1	-1	-4	nt	nt
Cc1cc(NS(=O)(=O)c2ccc(N3C(=O)C4C5C=CC(C5)C4C3=O)cc2)nc(C)n1 (stereo not given)	21*	0	0	-1	3	0	-7
COC[C@@H](OC(C)=O)[C@H]1OCc2ccccc2[C@@H]1/C=C/c1ccccc1	-1	5	nt	nt	nt	nt	nt
CC(c1ccccc1)n1c(-c2ccccc2F)n[nH]c1=S (stereo not given)	24*	4	1	1	-1	8	-1
O=C(Cn1nnc(-c2ccc(N3CCOCC3)cc2)n1)c1ccc(F)cc1	-44	9	nt	nt	nt	nt	nt
COc1ccccc1NC(=O)c1sc2nc(-c3ccco3)ccc2c1N	nt	nt	nt	nt	-2	nt	nt
N#CCC[C@@H]1CC[C@]2(CCCN(S(=O)(=O)c3ccccc3)C2)O1	17	3	nt	nt	nt	nt	nt
NC(=S)N/N=C/c1c(O)ccc2ccccc12	35*	2	-3	3	-11	21*	0
Clc1ccc2c(c1)Nc1ccccc1CC2	22*	-2	0	0	-6	15	8.2*
N#C/C(=N\Nc1ccccc1)C(N)=S	19*	1	-4	1	-11	33*	-3
Cc1ccc(NC(=S)N2CCN(Cc3ccccc3)CC2)c(C)c1	21*	-4	1	0	-9	14	-12
CCN1CCCCC(NC(=O)COCc2ccccc2)C1=O (stereo not given)	0	2	nt	nt	nt	nt	nt
O=C(/C=C/c1ccccc1[N+](=O)[O-])Nc1ccc(S(=O)(=O)Nc2ncccn2)cc1	-3	13	0	2	-5	nt	nt
Cc1ccc(Cn2c(=O)c3c(nc4n3CCCN4Cc3ccccc3)n(C)c2=O)cc1	73*	0	-1	1	-4	7	-17
SMILES	sPLA2-III inh	rCAG binder	PG9 Ab binder	MsrA inhibitor	MsrA act	hGIII sPLA2 conf	535nm interf
COC(=O)C1=C(C)N(Cc2ccccc2C(F)(F)F)C(=NCc2ccccc2)NC1c1cccc(F)c1 (stereo not given)	0	4	0	-1	nt	nt	nt
COc1ccc(N)c2c1C(=O)c1ccccc1C2=O	33*	26	-46	0	-6	37*	14*
COC(=O)c1cccc(S(=O)(=O)N2CCC(c3nc4ccccc4o3)CC2)c1	-69	-6	-2	-1	-9	nt	nt
Cc1cc(Cl)ccc1NC(=O)CCC(=O)N/N=C/c1cc([N+](=O)[O-])ccc1O	4	3	-3	3	2	nt	nt
CCN(CC)c1ccc(NC(=O)C2=CC=CN3CCS(=O)(=O)N=C23)cc1	21*	2	-13	3	-5	8	1
CCOc1ccc(C(Nc2cccnc2)c2cc(Cl)c3cccnc3c2O)cc1 (stereo not given)	24*	3	-1	0	-4	16	3
COc1cc(C2Nc3cc(C)c(C)cc3NC3=C2C(=O)CC(C)(C)C3)ccc1OC(C)=O (stereo not given)	24*	-8	-6	4	-4	8	-9
O=[N+]([O-])c1ccc(Cl)cc1N/N=C/c1ccncc1	20*	-3	1	1	-4	9	1
Oc1ccccc1/C=N/NC(=S)NC1CC2CCC1C2 (stereo not given)	28*	5	-2	2	-2	18	7.3*
CCOC(=O)N1CCN(C(=O)C[C@H]2C[C@@]3(C(=O)OC)C(=C[C@H](C(C)C)O[C@@H]3C3CC3)N(Cc3ccc(Cl)cc3Cl)C2=O)CC1	-2	4	nt	nt	nt	nt	nt
COc1ccccc1/C=C/C=N/NC(=O)c1ccccn1	20*	0	-1	4.6*	-6	6	-8
NC(=O)C1CC(=O)N(c2ccc(OCc3ccc(Cl)c(Cl)c3)cc2)C1 (stereo not given)	21*	5	-1	0	-2	10	-13
CCN1C(=NCCCOC(C)C)N[C@@H](c2ccccc2)[C@H](C(=O)OC)[C@H]1C	19*	-1	2	1	-2	1	-12
COc1cccc(-c2cc3c(c4c2ccn4C)C2CCC3C2)c1 (stereo not given)	19*	12	-2	1	-3	-5	2
CCCc1nnc2n1N=C(c1ccc(OC)c(OC)c1)CS2	20*	-6	1	2	-3	0	-11
COc1ccccc1CNC(=O)NNC(=O)CCn1nc(C)c([N+](=O)[O-])c1C	2	1	nt	nt	nt	nt	nt
COc1ccccc1C(=O)N/C(=C/c1ccc2c(c1)OCO2)C(=O)Nc1ccc(C(=O)O)cc1	-1	13	-2	3	-13	nt	nt
Cc1ccc2nc(-c3cccc(Cl)c3)c(Cc3ccccc3)n2c1	1	7	0	-1	-2	nt	nt
C=CCNC(=O)Nc1ccc2c(c1)[C@]1(CC(=O)N(CC(C)C)C1c1ccccc1)C(=O)N2C (stereo not given in full)	9	0	nt	nt	nt	nt	nt
C=CCNC(=S)NNC(=O)c1ccc(C)c(Cl)c1	23*	3	-2	1	-2	21*	3
C=CCNc1nc(NCCOC)c2sc(-c3ccccc3)cc2n1	-10	3	-1	1	-3	nt	nt
